Growth inhibition data for nine compounds are collected here from PubChem BioAssay (NCI).

The structures appear in SMILES notation. This is part of a sample that, as a whole, favours compounds with a hit. Of some 79,000 tested, about 15% had one in any assay. Values without a mark were called inactive. Activity calls are given as the source filed them. No stated cut-off is given here; in the data, active means growth inhibition above about 70%; inactive means the rest.

Experiment [1] can be described thus: NCI Yeast Anticancer Drug Screen. Data for the rad50 strain (AID 155).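 Further: 0% = growth of vehicle-only cultures of the same strain.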 Particulars: S. cerevisiae rad50 strain growth inhibition, stronger effect = higher value. The method, boiled down: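 Growth of the mutant yeast was measured after compound exposure and referenced to vehicle-treated cultures.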
Experiment [2] can be described thus: NCI Yeast Anticancer Drug Screen. Data for the mec2-1 strain (AID 157). Particulars: S. cerevisiae mec2-1 strain, stronger effect = higher value. The method in brief:
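Using mec2-1 yeast: add compound, measure growth, express inhibition versus vehicle-treated cultures.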

Experiment [3] is described as follows: NCI Yeast Anticancer Drug Screen. Data for the sgs1 mgt1 strain (AID 161).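 Further: 0% = growth of cultures given vehicle only.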 Particulars: S. cerevisiae sgs1 mgt1 strain, stronger effect = higher value. The method in brief: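 Yeast cells carrying a defined DNA-repair defect were exposed to test compounds. Growth inhibition was measured relative to vehicle-treated controls.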
Experiment [4] in a line: NCI Yeast Anticancer Drug Screen. Data for the cln2 rad14 strain (AID 165).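 Further: 0% = growth equal to vehicle treated cultures.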 Particulars: S. cerevisiae cln2 rad14 strain, stronger effect = higher value. The method, boiled down:
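Yeast strain cln2 rad14, bearing defects in cell cycle control and DNA repair, serves as the test system; values reflect growth inhibition compared with vehicle.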

Experiment [5] is described as follows: NCI Yeast Anticancer Drug Screen. Data for the bub3 strain (AID 167). Particulars: S. cerevisiae bub3 mutant strain, stronger effect = higher value. The method in brief:
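Whole-cell yeast assay. The mutant strain was incubated with compounds, and growth inhibition was determined by comparison with vehicle-treated cells.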

Experiment [6] can be described thus: NCI Yeast Anticancer Drug Screen. Data for the mlh1 rad18 strain (AID 175). Particulars: S. cerevisiae mlh1 rad18 strain growth inhibition, stronger effect = higher value. The method in brief:
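Steps: expose repair-defective yeast to compound; measure growth; express inhibition against vehicle-treated controls.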

The mark [7] stands for this setting: at 5.0 µM (retest, dose inferred, filed as 0.5).
[8] abbreviates: at 50.0 µM (retest, dose inferred, filed as 5.0).

As for `Cc1cc(-c2ccccc2)c(C)c(-c2ccccc2)c1-c1ccccc1`, the growth inhibition in experiment [1] (setting [7]) is 5%; in experiment [1] (setting [8]), 4%; in experiment [1] (at 50.0 µM) it was 74.6% (active); in experiment [2] (setting [7]) it was 0%; in experiment [2] (setting [8]) it was -1%; in experiment [2] (at 50.0 µM), 37.9%. Moreover, the growth inhibition is 3% in experiment [3] (setting [7]); 7% in experiment [3] (setting [8]); 40% in experiment [3] (at 50.0 µM); -5% in experiment [4] (setting [7]); 64% in experiment [4] (setting [8]); 80.7% (active) in experiment [4] (at 50.0 µM). Further, the growth inhibition in experiment [5] (setting [7]) was -13%; in experiment [5] (setting [8]), 13%; in experiment [5] (at 50.0 µM), 57.4%; in experiment [6] (setting [7]), 1%; in experiment [6] (setting [8]), 16%; in experiment [6] (at 50.0 µM), 60.8%.
Turning to `Cc1nc(-c2ccccc2)nc2c1nc(C(C)C)n2Nc1ccccc1`, the growth inhibition was -2% in experiment [1] (setting [7]); 20% in experiment [1] (setting [8]); 94.1% (active) in experiment [1] (at 50.0 µM); -3% in experiment [2] (setting [7]); 41% in experiment [2] (setting [8]); 57.6% in experiment [2] (at 50.0 µM). The growth inhibition in experiment [3] (setting [7]) was 0%; in experiment [3] (setting [8]), 25%; in experiment [3] (at 50.0 µM), 73.8% (active); in experiment [4] (setting [7]) it was -9%; in experiment [4] (setting [8]), 33%; in experiment [4] (at 50.0 µM) it was 64.8%. Also, the growth inhibition in experiment [5] (setting [7]) was 3%; in experiment [5] (setting [8]) it was 35%; in experiment [5] (at 50.0 µM) it was 80.8% (active); in experiment [6] (setting [7]), -4%; in experiment [6] (setting [8]) it was 37%; in experiment [6] (at 50.0 µM) it was 78.5% (active).
On to `COc1cc2c(cc1C(C)C)CCC1C(C)(C#N)CCCC21C` (configuration not stated), for which the growth inhibition is -6% in experiment [1] (setting [7]); -21% in experiment [1] (setting [8]); 34.4% in experiment [1] (at 50.0 µM); 3% in experiment [2] (setting [7]); -11% in experiment [2] (setting [8]); 46.5% in experiment [2] (at 50.0 µM). Also, the growth inhibition in experiment [3] (setting [7]) was -11%; in experiment [3] (setting [8]), -29%; in experiment [3] (at 50.0 µM), 47.5%; in experiment [4] (setting [7]), 1%; in experiment [4] (setting [8]), -22%; in experiment [4] (at 50.0 µM), 80.1% (active). Further, the growth inhibition in experiment [5] (setting [7]) was 0%; in experiment [5] (setting [8]), -10%; in experiment [5] (at 50.0 µM) it was 45.1%; in experiment [6] (setting [7]), -3%; in experiment [6] (setting [8]) it was -29%; in experiment [6] (at 50.0 µM), 88.8% (active).
For `COc1ccc2c(Cc3cccc([N+](=O)[O-])c3)cncc2c1O`, the growth inhibition in experiment [1] (setting [7]) was 4%; in experiment [1] (setting [8]) it was 68%; in experiment [1] (at 50.0 µM) it was 29.8%; in experiment [2] (setting [7]), -2%; in experiment [2] (setting [8]), 86% (active); in experiment [2] (at 50.0 µM), 35.4%. The growth inhibition in experiment [3] (setting [7]) is -6%; in experiment [3] (setting [8]) it was 65%; in experiment [3] (at 50.0 µM) it was 24%; in experiment [4] (setting [7]), 4%; in experiment [4] (setting [8]) it was 76% (active); in experiment [4] (at 50.0 µM) it was 37.1%. In addition, the growth inhibition in experiment [5] (setting [7]) is 3%; in experiment [5] (setting [8]) it was 91% (active); in experiment [5] (at 50.0 µM), 85% (active); in experiment [6] (setting [7]), 5%; in experiment [6] (setting [8]) it was 92% (active); in experiment [6] (at 50.0 µM) it was 58.8%.
Take `CC(=O)Nc1cccc2c1ccc1ccc3ccccc3c12`: the growth inhibition in experiment [1] (setting [7]) is 13%; in experiment [1] (setting [8]), 21%; in experiment [1] (at 50.0 µM), 77.3% (active); in experiment [2] (setting [7]), -1%; in experiment [2] (setting [8]), 9%; in experiment [2] (at 50.0 µM), 61.2%. The growth inhibition in experiment [3] (setting [7]) was 4%; in experiment [3] (setting [8]) it was 20%; in experiment [3] (at 50.0 µM), 71.2% (active); in experiment [4] (setting [7]), -12%; in experiment [4] (setting [8]), -11%; in experiment [4] (at 50.0 µM) it was -3.25%. In addition, the growth inhibition is 3% in experiment [5] (setting [7]); -1% in experiment [5] (setting [8]); 5.75% in experiment [5] (at 50.0 µM); 32% in experiment [6] (setting [7]); 52% in experiment [6] (setting [8]); 71% (active) in experiment [6] (at 50.0 µM).
For `O=C1C=CC(=O)N1c1cccc([N+](=O)[O-])c1`, the growth inhibition in experiment [1] (setting [7]) is 78% (active); in experiment [1] (setting [8]), 99% (active); in experiment [1] (at 50.0 µM), 99.6% (active); in experiment [2] (setting [7]) it was 95% (active); in experiment [2] (setting [8]), 100% (active); in experiment [2] (at 50.0 µM), 99.7% (active). Further, the growth inhibition in experiment [3] (setting [7]) was 93% (active); in experiment [3] (setting [8]), 99% (active); in experiment [3] (at 50.0 µM), 99.5% (active); in experiment [4] (setting [7]), 84% (active); in experiment [4] (setting [8]) it was 99% (active); in experiment [4] (at 50.0 µM), 99.7% (active). Further, the growth inhibition in experiment [5] (setting [7]) was 99% (active); in experiment [5] (setting [8]), 99% (active); in experiment [5] (at 50.0 µM) it was 99.3% (active); in experiment [6] (setting [7]), 91% (active); in experiment [6] (setting [8]), 99% (active); in experiment [6] (at 50.0 µM), 99.5% (active).
As to `CCCC(Sc1ccccc1)c1ccccc1NC(C)=O` (configuration not stated), the growth inhibition was 1% in experiment [1] (setting [7]); 31% in experiment [1] (setting [8]); 85.5% (active) in experiment [1] (at 50.0 µM); 0% in experiment [2] (setting [7]); 8% in experiment [2] (setting [8]); 58.9% in experiment [2] (at 50.0 µM). The growth inhibition is 1% in experiment [3] (setting [7]); 26% in experiment [3] (setting [8]); 89.9% (active) in experiment [3] (at 50.0 µM); 6% in experiment [4] (setting [7]); 33% in experiment [4] (setting [8]); 37% in experiment [4] (at 50.0 µM). Further, the growth inhibition in experiment [5] (setting [7]) was 6%; in experiment [5] (setting [8]) it was 41%; in experiment [5] (at 50.0 µM), 45.6%; in experiment [6] (setting [7]), 2%; in experiment [6] (setting [8]), 15%; in experiment [6] (at 50.0 µM), 67.5%.
Consider `C[N+](C)(C)CC(=O)N/N=C/c1oc(-c2c(O)ccc3ccccc23)c(-c2c(O)ccc3ccccc23)c1[N+](=O)[O-]`, for which the growth inhibition in experiment [1] (setting [7]) is 57%; in experiment [1] (setting [8]), 57%; in experiment [1] (at 50.0 µM) it was 90% (active); in experiment [2] (setting [7]), 47%; in experiment [2] (setting [8]) it was 47%; in experiment [2] (at 50.0 µM), 90.6% (active). The growth inhibition was 51% in experiment [3] (setting [7]); 51% in experiment [3] (setting [8]); 90.2% (active) in experiment [3] (at 50.0 µM); 13% in experiment [4] (setting [7]); 13% in experiment [4] (setting [8]); 80.9% (active) in experiment [4] (at 50.0 µM). Further, the growth inhibition is 44% in experiment [5] (setting [7]); 44% in experiment [5] (setting [8]); 84.4% (active) in experiment [5] (at 50.0 µM); 58% in experiment [6] (setting [7]); 58% in experiment [6] (setting [8]); 84.2% (active) in experiment [6] (at 50.0 µM).
Turning to `COc1ccc2c(c1)C=C([N+](=O)[O-])C(C1OC(C)(C)OC1C1COC(C)(C)O1)O2` (configuration not stated), the growth inhibition in experiment [1] (setting [7]) was 17%; in experiment [1] (setting [8]), 12%; in experiment [1] (at 50.0 µM), 7.3%; in experiment [2] (setting [7]), 22%; in experiment [2] (setting [8]) it was 24%; in experiment [2] (at 50.0 µM) it was 65.2%. The growth inhibition is 24% in experiment [3] (setting [7]); 14% in experiment [3] (setting [8]); 16.5% in experiment [3] (at 50.0 µM); 19% in experiment [4] (setting [7]); 11% in experiment [4] (setting [8]); 45.1% in experiment [4] (at 50.0 µM). Also, the growth inhibition in experiment [5] (setting [7]) was 48%; in experiment [5] (setting [8]) it was 43%; in experiment [5] (at 50.0 µM), 0.6%; in experiment [6] (setting [7]) it was 24%; in experiment [6] (setting [8]) it was 21%; in experiment [6] (at 50.0 µM), 19.8%.
